# Assay results from PubChem BioAssay AID602292 (National Center for Advancing Translational Sciences (NCATS), 2012).
# The campaign covered roughly 1,300 compounds. About 380 (29%) were called active. Roughly 37% stayed inconclusive and do not appear here. Some of the results follow. A number with no mark means an inactive call. Calls come from the whole dose curve; as a rule, active = well fitted inhibition curve with a large enough effect; inconclusive = small, poorly fitted or top-dose-only effect; inactive = flat fitted curve, though single readings scatter.
# Target: Thyrotropin receptor (Homo sapiens) (UniProt P16473)
# Test: qHTS for antagonists of the Thyroid Stimulation Hormone Receptor: Hit Validation in Primary Screen; note: nearly all actives have a fitted effect of over 80% in size;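 for activity change, negative = inhibition: cells stimulated with TSH at EC80 of 4 nM during compound exposure; cAMP by competitive HTRF where cellular cAMP lowers the 665 nm FRET signal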
# Settings: TSHR-expressing cells, cAMP antagonist mode; series mostly up to 58 µM; activity change, negative = inhibition: at the top concentration
# From the text: The thyroid-stimulating hormone receptor (TSHR) is a member of the 7 trans-membrane-spanning receptor (7TMR) family of cell surface receptors. TSHR-mediated hyperthyroidism is important in thyroid pathology. The development of small molecule antagonists of TSHR may lead to therapeutic approaches for TSHR-mediated hyperthyroidism caused by constitutively activating mutations or stimulating auto-antibodies associated with Graves' disease. Graves' disease is the leading cause of hyperthyroidism and is caused by autoantibodies that stimulate TSHR (TsAbs) causing thyroid growth and unregulated overproduction of thyroid hormones and existing treatments have liabilities (agranulocytosis). In addition, TSHRs are known to be expressed in multiple extrathyroidal tissues including bone, brain, kidney, testis, fat and cells of the immune system but the role of the TSHR in these tissues is not clear. Therefore, TSHR antagonists/inverse agonists could be used as probes of extrathyroidal TSHR function. Finally, TSHR inverse agonists, which are a subclass of antagonists that inhibit agonist-independent (or basal or constitutive) TSHR signaling, could be used to inhibit TSH-independent signaling in patients with recurrent or metastatic thyroid cancer who are receiving thyroid hormone to suppress TSH.
# In collaboration between scientist from the NCGC and the NIDDK, a miniaturized HTRF high-throughput screen was developed. It's a cell based assay, where an anti cAMP antibody contains a fluorescent cryptate tag (excitation 337 nm; emission 620 nm) and the acceptor is cAMP-d2 (excitation 620 nm; emission 665 nm). When antibody and cAMP-d2 interact and are excited by a 337 nm light, a FRET occurs resulting in emission at 665 nm. The assay is competition between cAMP-d2 and cAMP (from the cell lysate). The homogeneous protocol allows for one step dispense after stimulation that is automation friendly. This is a hit validation assay using the primary screen format.
# NIH Chemical Genomics Center [NCGC]
# NIH Molecular Libraries Probe Centers Network [MLPCN]
# Assay Provider: Marvin Gershengorn, NIDDK
# 1. 3ul of 200 TSHR freshly harvested cells/well are dispensed into a 1536 TC-treated white solid bottom plate.
# 2. Through pintool addition, 23nl of compounds and control in 100% DMSO are added to the plate.
# 3. Then 1ul of EC80 TSH (4nM final) is added to the plate.
# 4. Assay is incubated at 37 deg C for 2 hours.
# 5. 2ul of cAMP antibody diluted 1:20 in lysis buffer is added.
# 6. Immediately following, 2ul of d2 diluted 1:20 in HBSS is added seperately.
# 7. The assay is incubated for 30 minutes at ambient room temperature.
# 8. The result is obtained by using a ViewLux read-out with HTRF settings.
# % is set by controls: 0 for no effect and ±100 for the full control effect; potency is the fitted concentration of half-maximal effect.
# Sequence of Thyrotropin receptor (Homo sapiens) (P16473 whole entry, looked up): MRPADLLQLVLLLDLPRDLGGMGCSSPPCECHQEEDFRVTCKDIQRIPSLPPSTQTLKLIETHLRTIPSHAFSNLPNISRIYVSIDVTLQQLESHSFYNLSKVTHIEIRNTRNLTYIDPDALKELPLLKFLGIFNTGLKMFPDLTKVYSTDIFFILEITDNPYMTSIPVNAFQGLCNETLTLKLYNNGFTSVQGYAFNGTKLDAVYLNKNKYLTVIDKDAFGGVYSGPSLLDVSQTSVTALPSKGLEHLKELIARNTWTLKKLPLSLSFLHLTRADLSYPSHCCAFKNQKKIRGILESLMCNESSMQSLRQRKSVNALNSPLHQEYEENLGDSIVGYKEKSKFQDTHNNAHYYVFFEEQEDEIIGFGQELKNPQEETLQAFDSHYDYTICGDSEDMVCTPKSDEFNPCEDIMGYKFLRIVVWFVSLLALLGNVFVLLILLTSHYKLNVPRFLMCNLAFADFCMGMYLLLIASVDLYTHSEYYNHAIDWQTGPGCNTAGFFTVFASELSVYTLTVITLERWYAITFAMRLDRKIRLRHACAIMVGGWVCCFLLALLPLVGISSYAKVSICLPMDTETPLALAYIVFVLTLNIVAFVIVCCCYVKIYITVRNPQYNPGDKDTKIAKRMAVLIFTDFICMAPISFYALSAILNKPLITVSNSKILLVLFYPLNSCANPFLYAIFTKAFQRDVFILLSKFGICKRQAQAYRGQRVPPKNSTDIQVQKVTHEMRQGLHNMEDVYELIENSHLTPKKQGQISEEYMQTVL
SMILES,Potency,"activity change, negative = inhibition [%]"
CCOc1cc(C(=O)NC2CC(C)(C)NC(C)(C)C2)cc(OCC)c1OCC,,-5.01
CC(=O)c1c(O)cc(O)c(C(C)=O)c1O,30.1 µM (active),
CN(C)c1ccc(N/C=C/C(=O)C(F)(F)F)cc1,,-13.3
O=C(Nc1ccc(Cl)c(Cl)c1)Nc1ccccc1O,21.3 µM (active),
CCOc1ccccc1N1CCN(C(=O)CCCN2C(=O)c3cccc4cccc(c34)C2=O)CC1,30.1 µM (active),
COC(=O)c1sc(-c2ccc(Cl)cc2)cc1NC(=O)/C=C/C(=O)O,30.1 µM (active),
CC(=O)N(C)c1ccc(N=NC2C(=O)N(C(N)=S)N=C2C)cc1 (stereo not drawn),,-11.7
Cc1onc(-c2c(Cl)cccc2Cl)c1C(=O)N1CCc2ccccc2C1,,-6.77
CCOC(=O)COc1ccccc1/C=C\[N+](=O)[O-],30.1 µM (active),
CCOC(=O)C1C(c2cc(OC)c(OC)c(OC)c2)NC(=S)NC1(O)C(F)(F)F (stereo not drawn),,-3.72
COCCNC(=O)CN1C(=O)c2cccc3cccc1c23,,-3.72
CCCN1C(=O)c2ccc(C(=O)Nc3cc(C)ccc3O)cc2C1=O,,-0.893
COc1ccc(NC(=O)CCNS(=O)(=O)c2ccc3c(c2)CC(C)N3C(C)=O)cc1 (stereo not drawn),,-2.68
Cc1ccc(S(=O)(=O)N(Cc2ccccc2)c2ccccc2C(=O)N2CCCCC2)cc1,,-7.23
COc1ccc(N2CCN(C(=O)[C@H](C)NC(=O)c3ccccc3Cl)CC2)cc1,,-4.81
C=CCN1C(=O)/C(=C/c2ccc(OC(C)=O)c(OCC)c2[N+](=O)[O-])SC1=S,7.57 µM (active),
CCS(=O)(=O)c1ccc(C(=O)Nc2ccccc2)c(Cl)c1Cl,,-11.7
O=C(N/N=C/c1ccc[nH]1)c1sc2ccccc2c1Cl,,-4.67
CC1=C(C(=O)N2CCCC(N3CCN(c4ccccc4C)CC3)C2)OCCO1 (stereo not drawn),,-5.88
CC(=O)Nc1ccc(S(=O)(=O)Nc2c(NC3CCCCC3)c3ccccc3oc2=O)cc1,,0.576
CCOC(=O)Cc1csc(NC(=O)COc2ccc(N(C)S(=O)(=O)c3cccs3)cc2)n1,23.9 µM (active),
Cc1ccc(CCNC(=O)C2CC(c3cc(C(F)(F)F)cc(C(F)(F)F)c3)=NO2)cc1 (stereo not drawn),,-3.66
Cc1cc(C(=O)NC2CCCc3c2cnn3-c2ccc(C(C)(C)C)cc2)nn1C (stereo not drawn),30.1 µM (active),
COc1ccc(NC(=O)/C(Cl)=C(/Cl)S(=O)Cc2ccc(Cl)cc2)cn1 (stereo not drawn),30.1 µM (active),

SMILES,Potency,"activity change, negative = inhibition [%]"
Cc1cc(NC(=O)c2ccccc2)c(Cl)cc1N,,-8.64
Cc1ccc(NS(=O)(=O)c2cc(C(=O)Nc3cccc([N+](=O)[O-])c3)ccc2C)cc1,21.3 µM (active),
CCOC(=O)c1c(NC(=O)/C=C/C(=O)O)sc(C)c1-c1ccc(C)c(C)c1,23.9 µM (active),
COc1cc(C(C(=O)NCc2ccccc2)N(C(=O)c2snc(C(N)=O)c2N)C2CCCC2)cc(OC)c1OC (stereo not drawn),,-6.63
COc1ccc(F)cc1CN1CCN(C(=O)CCC(=O)Nc2nnc(CC(C)C)s2)CC1,,-4.64
COc1ccccc1N1CCN(C(=O)CCC(=O)N2CCN(c3ccc(F)cc3)CC2)CC1,,-12.6
CCOc1cc(N2CCOCC2)c(OCC)cc1NC(=O)c1cccc(S(=O)(=O)N2CCOCC2)c1,9.53 µM (active),
COc1ccc(-c2cc3c(=O)n(CC(=O)NCc4cccnc4)nc(C)n3n2)cc1,,-5.13
CCCCCc1c2c(cc(O)c1C(=O)O)OC(=O)c1c(cc(OC)cc1C(=O)CCCC)O2,33.8 µM (active),
Cc1ccc(-c2cnc(C3CC3)o2)cc1S(=O)(=O)Nc1ccccc1,30.1 µM (active),
COc1ccccc1NC(=O)NNC(=O)CCN1CCOCC1,,-2.97
N#Cc1ccc(Nc2nc(-c3ccc(O)cc3O)cs2)cc1C(F)(F)F,23.9 µM (active),
CS(=O)(=O)Cc1ccc(C(=O)Nc2cccc(-c3nc4ccccc4[nH]3)c2)cc1,,-7.95
CC(NC(=O)c1cc(=O)[nH]c2ccccc12)c1ccc(F)cc1F (stereo not drawn),,-4.26
COC(=O)c1ccc(C2C(Oc3ccccc3C)C(=O)N2CCc2ccc(OC)c(OC)c2)cc1 (stereo not drawn),,-6.94
CCC1CCCCN1S(=O)(=O)c1ccc(NC(=O)c2nc(S(C)(=O)=O)ncc2Cl)cc1 (stereo not drawn),9.53 µM (active),
NC(=O)c1cc(S(=O)(=O)NCc2ccc(F)cc2)cs1,,-2.42
COc1ccc(OC)c2c1C(=O)C(Cl)=C(Cl)C2=O,33.8 µM (active),
O=C(CSc1ccc2nnc(CCNC(=O)c3ccccc3)n2n1)NCc1ccc(F)cc1,,-0.864
O=C1OC(CC(=O)N(Cc2nnc(-c3ccc(Cl)cc3)o2)C2CC2)c2ccccc21 (stereo not drawn),,-6.17
CC1CC(C)CN(CCCNC(=O)CN2C(=O)COc3ccc(S(=O)(=O)N4CCOCC4)cc32)C1 (stereo not drawn),,-3.14
O=C(Nc1ccc(Cl)c(S(=O)(=O)N2CCOCC2)c1)c1ccc(OCC2CCCO2)cc1 (stereo not drawn),15.1 µM (active),
COc1cc(OC)c(NC(=O)Cn2cnc3sc(C)c(S(=O)(=O)N4CCOCC4)c3c2=O)cc1Cl,,-6.91
CN(C)S(=O)(=O)c1ccc(C(=O)Nc2nc(-c3cccs3)cs2)cc1,19 µM (active),
